Results as given in PubChem BioAssay.
Active and inactive are the calls of the source.

What was measured:
[1] = system: PRMT1 (protein arginine N-methyltransferase 1); assay: small molecules binding arginine methyltransferase PRMT1 – biochemical, small-molecule microarray, 635 nm fluorescence, primary screen (AID 1088); conditions: higher = more signal;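 further: binding of Prmt1 protein to compounds spotted on small-molecule microarray slides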
[2] = growth effects on S. cerevisiae YJM789 – YJM789 clinical isolate, OD600, 24 h, basal, primary screen (AID 1089); conditions: higher = more signal, called active from +8 up or from −8 down;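 further: growth of clinical yeast isolate S. cerevisiae YJM 789 seeded 1000 cells per well; test concentration not given here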
[3] = S. pombe growth modifiers, basal conditions – strain 972, OD600, 24 h, no modulator, primary screen (AID 1090);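 further: basal condition with compound alone and no growth modifier present; test concentration not given here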; conditions: S. pombe 972 growth, higher = more signal, called active from +8 up or from −8 down
[4] = budding yeast growth modifiers under rapamycin – strain BY4716, OD600, 96 h, primary screen (AID 1091); further: test concentration not given here; conditions: S. cerevisiae BY4716 + rapamycin, higher = more signal, called active from +8 up or from −8 down
[5] = target: Torsin-1A-interacting protein 2 (Homo sapiens) (UniProt Q8NFQ8); assay: small molecules binding lysate-expressed LULL1 – cell lysate, human LULL1 lysate, 635/667 nm fluorescence, primary screen (AID 1092); conditions: small-molecule microarray, hLULL1 lysate binding, 635 nm fluorescence; higher = more signal;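 further: probe is lysate of COS7 cells overexpressing human LULL1; score merges per-feature 667 nm fluorescence with signal-to-noise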
[6] = optical density change of DRC41 E. coli – strain DRC41, OD650, 24 h, E. coli filamentation project, primary screen (AID 1093);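 further: MC1000 strain lacking acrAB efflux and sulA so SOS filamentation is blocked; test concentration not given here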; conditions: E. coli DRC41 growth, higher = more signal, called active from +8 up or from −8 down
[7] = probe aLefty2 binding to arrayed compounds – biochemical, biotinylated probe, 635/667 nm fluorescence, primary screen (AID 1094); conditions: small-molecule microarray, higher = more signal;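 further: score merges spot fluorescence near 667 nm with spot signal-to-noise ratio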
[8] = system: Noggin (protein binding on small-molecule microarray); assay: small molecules binding Noggin protein – biochemical, 635/667 nm fluorescence, primary screen (AID 1095); conditions: 635 nm fluorescence, higher = more signal;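 further: score merges 667 nm feature fluorescence with signal to noise over triplicate slides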
[9] = target: Neurogenic locus notch homolog protein 3 (Homo sapiens) (UniProt Q9UM47); assay: small molecules binding NOTCH3 protein – biochemical, 635/667 nm fluorescence, primary screen (AID 1096); conditions: small-molecule microarray, 635 nm fluorescence, higher = more signal
[10] = probe aEGFR binding to arrayed compounds – biochemical, biotinylated probe, 635/667 nm fluorescence, primary screen (AID 1097); conditions: small-molecule microarray, higher = more signal;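 further: probe is a biotinylated anti-EGFR antibody binding compounds printed on slides; score combines fluorescence near 667 nm and signal to noise of each spot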

Sequence of Neurogenic locus notch homolog protein 3 (Homo sapiens) (Q9UM47 whole entry, looked up): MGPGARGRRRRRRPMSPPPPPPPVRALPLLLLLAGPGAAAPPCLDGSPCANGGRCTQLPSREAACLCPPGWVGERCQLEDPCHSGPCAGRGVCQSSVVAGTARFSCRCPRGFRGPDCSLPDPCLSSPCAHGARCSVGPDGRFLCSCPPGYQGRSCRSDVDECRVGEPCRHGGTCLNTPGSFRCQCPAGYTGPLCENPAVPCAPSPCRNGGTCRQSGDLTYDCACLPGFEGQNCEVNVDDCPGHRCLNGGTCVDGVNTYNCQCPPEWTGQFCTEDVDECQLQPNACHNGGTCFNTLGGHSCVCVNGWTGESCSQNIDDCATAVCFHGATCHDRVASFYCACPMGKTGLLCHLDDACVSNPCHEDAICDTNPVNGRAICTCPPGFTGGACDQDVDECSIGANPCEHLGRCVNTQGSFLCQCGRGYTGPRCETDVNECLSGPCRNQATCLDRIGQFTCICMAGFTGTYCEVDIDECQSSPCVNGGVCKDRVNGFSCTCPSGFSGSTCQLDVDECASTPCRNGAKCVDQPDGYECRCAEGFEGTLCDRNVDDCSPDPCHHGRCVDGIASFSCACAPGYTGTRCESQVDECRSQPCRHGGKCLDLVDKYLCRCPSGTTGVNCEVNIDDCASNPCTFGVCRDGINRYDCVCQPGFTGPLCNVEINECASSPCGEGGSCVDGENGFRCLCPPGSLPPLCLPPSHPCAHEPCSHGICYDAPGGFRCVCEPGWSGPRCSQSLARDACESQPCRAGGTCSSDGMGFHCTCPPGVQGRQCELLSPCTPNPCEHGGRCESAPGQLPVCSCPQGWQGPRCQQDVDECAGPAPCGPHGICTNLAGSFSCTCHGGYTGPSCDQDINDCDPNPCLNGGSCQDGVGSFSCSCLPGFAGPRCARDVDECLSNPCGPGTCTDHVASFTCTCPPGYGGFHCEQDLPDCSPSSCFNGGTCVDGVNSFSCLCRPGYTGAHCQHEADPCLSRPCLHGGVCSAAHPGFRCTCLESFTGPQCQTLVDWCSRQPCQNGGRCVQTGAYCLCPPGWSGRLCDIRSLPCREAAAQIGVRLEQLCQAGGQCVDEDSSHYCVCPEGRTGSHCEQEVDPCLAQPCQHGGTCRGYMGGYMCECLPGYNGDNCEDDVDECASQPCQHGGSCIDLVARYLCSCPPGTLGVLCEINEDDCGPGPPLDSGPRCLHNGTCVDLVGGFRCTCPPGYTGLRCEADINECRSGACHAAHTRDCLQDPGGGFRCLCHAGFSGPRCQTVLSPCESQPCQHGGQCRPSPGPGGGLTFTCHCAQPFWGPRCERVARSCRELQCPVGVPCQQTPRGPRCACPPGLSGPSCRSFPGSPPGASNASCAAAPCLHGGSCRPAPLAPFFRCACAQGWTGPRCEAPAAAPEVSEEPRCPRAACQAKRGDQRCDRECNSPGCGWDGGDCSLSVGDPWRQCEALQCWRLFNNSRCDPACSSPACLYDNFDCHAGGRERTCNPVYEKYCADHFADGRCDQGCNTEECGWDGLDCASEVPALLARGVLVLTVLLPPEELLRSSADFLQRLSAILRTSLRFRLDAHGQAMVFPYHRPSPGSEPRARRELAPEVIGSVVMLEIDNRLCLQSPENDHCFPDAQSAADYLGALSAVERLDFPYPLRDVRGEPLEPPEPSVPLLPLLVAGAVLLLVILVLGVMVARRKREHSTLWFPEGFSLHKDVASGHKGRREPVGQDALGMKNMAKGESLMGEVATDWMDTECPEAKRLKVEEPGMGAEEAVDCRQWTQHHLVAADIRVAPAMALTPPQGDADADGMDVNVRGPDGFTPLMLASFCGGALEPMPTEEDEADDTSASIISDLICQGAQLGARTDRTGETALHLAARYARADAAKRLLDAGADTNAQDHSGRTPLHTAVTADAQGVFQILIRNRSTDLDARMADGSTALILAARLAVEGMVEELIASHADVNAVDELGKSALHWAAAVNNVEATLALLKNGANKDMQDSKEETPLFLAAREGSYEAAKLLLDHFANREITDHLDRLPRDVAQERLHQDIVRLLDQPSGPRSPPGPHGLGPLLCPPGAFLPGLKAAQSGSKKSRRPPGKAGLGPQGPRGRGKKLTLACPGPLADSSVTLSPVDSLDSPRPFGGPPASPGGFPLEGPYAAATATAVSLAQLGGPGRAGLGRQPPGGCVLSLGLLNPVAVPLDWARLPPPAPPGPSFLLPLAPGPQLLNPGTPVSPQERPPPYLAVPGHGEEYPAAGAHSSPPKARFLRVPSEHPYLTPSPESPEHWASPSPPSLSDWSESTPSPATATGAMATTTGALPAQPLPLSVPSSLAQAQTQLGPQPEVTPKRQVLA
Sequence of Torsin-1A-interacting protein 2 (Homo sapiens) (Q8NFQ8 whole entry, looked up): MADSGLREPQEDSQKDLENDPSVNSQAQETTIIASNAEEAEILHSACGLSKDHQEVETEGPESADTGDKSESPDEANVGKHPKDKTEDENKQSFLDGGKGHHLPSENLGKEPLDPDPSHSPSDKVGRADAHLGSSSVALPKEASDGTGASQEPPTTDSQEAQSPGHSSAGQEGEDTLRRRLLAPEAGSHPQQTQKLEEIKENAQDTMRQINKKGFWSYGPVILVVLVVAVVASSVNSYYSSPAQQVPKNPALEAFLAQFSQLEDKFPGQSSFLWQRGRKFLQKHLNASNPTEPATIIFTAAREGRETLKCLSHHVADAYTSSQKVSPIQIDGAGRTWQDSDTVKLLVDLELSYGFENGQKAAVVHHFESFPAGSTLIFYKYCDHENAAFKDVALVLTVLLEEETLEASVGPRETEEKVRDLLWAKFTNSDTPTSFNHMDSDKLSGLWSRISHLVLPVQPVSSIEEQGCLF

SMILES | composite z-score [1] | z-score [2] | z-score [3] | z-score [4] | composite z-score [5] | z-score [6] | composite z-score [7] | composite z-score [8] | composite z-score [9] | composite z-score [10]
COCCOC(=O)N1C(=O)[C@@]2(c3cc(C#CC4(O)CCCCCC4)ccc31)[C@H](c1ccc(O)cc1)N1[C@H](c3ccccc3)[C@H](c3ccccc3)OC(=O)[C@H]1[C@@H]2C(=O)N1CCc2cc(OC)c(OC)cc2C1 | 1.56 | -0.749 (inactive) | -0.395 (inactive) | -0.494 (inactive) | 2.41 | 1.45 (inactive) | -0.0719 | -0.435 | -0.551 | -0.226
COc1ccc(C(=O)Nc2cccc(CN3C(=O)[C@@]4(O[C@@H](CC(=O)N5Cc6ccccc6C[C@H]5CO)[C@H]([Si](C)(C)c5ccc(OC)cc5)[C@H]4C)c4ccccc43)c2)cc1 | 1.55 | -1.26 (inactive) | 0.166 (inactive) | 1.22 (inactive) | 1.71 | -0.209 (inactive) | 0.0327 | 1.25 | 0.893 | 0.0276
COCCn1c(C(=O)N2CCCC2)cc2c1C[C@H]1CN(C(=O)c3ccccc3)[C@@](Cc3ccc(OC)cc3)(C(=O)OC)[C@@H]21 | 0.0027 | -2.08 (inactive) | 0.422 (inactive) | -0.651 (inactive) | 1.72 | 0.0251 (inactive) | 0.656 | -0.843 | 1.1 | 0.147
Cc1ccc(S[C@]2(C(=O)NCCN3CCOCC3)CC(=O)N(C3CCCCC3)[C@@H]2c2ccc(CO)cc2)cc1 | 1.05 | -0.0801 (inactive) | -0.134 (inactive) | -0.942 (inactive) | 3.05 | -0.114 (inactive) | -0.072 | 0.218 | 0.404 | -0.111
COC(=O)[C@@]1(Cc2ccc(F)cc2)[C@H]2c3cc(C(=O)N(C)C)n(CCc4c[nH]c5ccc(OC)cc45)c3C[C@H]2CN1C(=O)c1ccccc1 | 0.84 | 0.12 (inactive) | -0.331 (inactive) | 0.342 (inactive) | 3.17 | -1.47 (inactive) | 0.809 | -0.682 | 0.0599 | 0.341
COC(=O)[C@@]1(Cc2ccc(OC)cc2)[C@H]2c3cc(C(=O)N(C)C)n(CCSCCO)c3C[C@H]2CN1C(=O)c1ccccc1 | 0.359 | -0.526 (inactive) | 0.271 (inactive) | -0.251 (inactive) | 3.53 | -0.209 (inactive) | 0.162 | 0.281 | 1.13 | 0.31
CCCNC(=O)[C@@]1(C)c2ccccc2C(=O)N(C(C)C)[C@H]1c1ccc(CO)cc1 | -0.535 | -0.141 (inactive) | -0.712 (inactive) | -0.397 (inactive) | 2.75 | -1.2 (inactive) | 0.0692 | -0.827 | -1.05 | -0.174
CCN(CC)c1ccc(N2CC=CC34O[C@@H]5/C=C\CCCOC(=O)C5[C@H]3C(=O)N(CCCO)[C@@H]4C2=O)cc1 (stereo not given in full) | 1.42 | -1.14 (inactive) | -0.249 (inactive) | -0.511 (inactive) | 3.65 | -0.204 (inactive) | -0.158 | -1.03 | -0.21 | -0.287
C=CCOC(=O)[C@H]1[C@@H]2C(=O)O[C@@H](c3ccccc3)[C@@H](c3ccccc3)N2[C@@H](c2ccc(OCCOC(=O)[C@@H]3C[C@@H]4C(=O)NCC(=O)N4[C@@H]3c3ccc(O)cc3)cc2)[C@]12C(=O)Nc1ccc(I)cc12 | 1.55 | 0.591 (inactive) | 0.0218 (inactive) | 2.48 (inactive) | 2.57 | -0.375 (inactive) | -0.205 | 1.64 | 1.11 | -0.0788
O=C1C[C@@](C(=O)O)(c2ccc([N+](=O)[O-])cc2)[C@@H](c2ccc(CO)cc2I)N1C1CCCCC1 | 0.222 | -1.09 (inactive) | -6.54 (inactive) | 0.173 (inactive) | 2.54 | 2.15 (inactive) | 0.0539 | 0.373 | 1.06 | -0.0828
Cc1ccc(N2C(=O)c3ccccc3[C@@H](C(=O)NCC(C)C)[C@@H]2c2ccc(CO)cc2)nc1 | 0.137 | 0.229 (inactive) | 0.0994 (inactive) | -0.456 (inactive) | 2.32 | 0.409 (inactive) | -0.186 | -0.479 | -1.03 | -0.298
COc1ccc([Si](C)(C)[C@@H]2[C@@H](CCn3cc([C@H](O)c4ccccc4)nn3)O[C@]3(C(=O)N(C)c4ccccc43)[C@H]2C)cc1 | 0.384 | -0.842 (inactive) | 0.324 (inactive) | -0.112 (inactive) | 1.96 | -0.036 (inactive) | -0.166 | -0.133 | -0.0523 | -0.0828
Cc1ccc([C@H]2C(C(=O)O)=C[C@@H](C(C)C)N2S(=O)(=O)c2ccc(C)cc2)cc1 | 0.425 | -0.763 (inactive) | 0.0459 (inactive) | -0.128 (inactive) | 3.51 | -0.678 (inactive) | -0.0598 | -0.0681 | 0.412 | -0.0457
Cn1c2c(c3ccccc31)C(=O)C1NC2C=CC1(C)C(=O)OCc1ccccc1 (stereo not given) | 0.417 | -0.566 (inactive) | 0.35 (inactive) | -0.233 (inactive) | 3.1 | -1.01 (inactive) | -0.0097 | -2.04 | -0.258 | -0.264
CCCCN1CC=CC23O[C@@H]4C=CCCOC(=O)C4[C@H]2C(=O)N(CCCO)[C@@H]3C1=O (stereo not given in full) | -0.253 | -0.174 (inactive) | -0.788 (inactive) | -0.497 (inactive) | -0.748 | 1.02 (inactive) | -0.172 | 0.217 | -1.68 | -0.244
CCN(CC)c1ccc(N2CC=CC34O[C@@H]5C=CCOC(=O)[C@@H]5[C@H]3C(=O)N(CCCCCO)[C@@H]4C2=O)cc1 (stereo not given in full) | -0.456 | -0.821 (inactive) | -1.3 (inactive) | -0.522 (inactive) | 2.74 | 1.29 (inactive) | -0.138 | -0.769 | -0.589 | -0.201
O=c1cccc(-c2cccc3ccccc23)o1 | -0.106 | -5.22 (inactive) | -13.3 (active) | 4.08 (inactive) | 0.877 | 1.48 (inactive) | 0.303 | -0.364 | -0.107 | -0.2
O=C(NCC(O)CO)[C@]1(CCS(=O)(=O)c2ccccc2)N=C(c2ccc(OCCCO)cc2)O[C@@H]1c1ccccc1 (stereo not given in full) | -0.214 | -0.59 (inactive) | -0.149 (inactive) | -0.92 (inactive) | 3.67 | 0.169 (inactive) | -0.0949 | -0.203 | -0.256 | -0.0913
CC(=O)NCCCC[C@@H]1NC(=O)[C@@H]2C[C@H](C(=O)NCc3ccc(F)cc3)[C@H](c3ccc(O)cc3)N2C1=O | 1.54 | -0.36 (inactive) | -1.36 (inactive) | -0.713 (inactive) | 2.41 | 1.53 (inactive) | -0.128 | 1.67 | 0.208 | -0.122
NC(=O)NCC#Cc1ccc2c(c1)[C@]1(C(=O)N2)[C@H](c2ccc(O)cc2)N2[C@H](c3ccccc3)[C@H](c3ccccc3)OC(=O)[C@H]2[C@@H]1C(=O)N1CCN(c2ncccn2)CC1 | 1.01 | 0.113 (inactive) | -0.923 (inactive) | 1.6 (inactive) | 1.45 | 1.1 (inactive) | 0.28 | -0.228 | -0.334 | 0.0193
[N-]=[N+]=NCc1ccccc1C[C@]1(C(=O)N2CCOCC2)N=C(c2ccc(OCCCO)cc2)O[C@H]1c1ccccc1 | 1.46 | -0.432 (inactive) | -9.19 (active) | 31.6 (active) | 2.33 | 1.33 (inactive) | -0.162 | 1.15 | 0.673 | -0.0509
CN(C)CCCCCCNC(=O)[C@@H]1C[C@@H]2C(=O)NCC(=O)N2[C@@H]1c1cccc(OCCO)c1 | 1.53 | 0.116 (inactive) | -0.192 (inactive) | 0.191 (inactive) | 3.07 | 0.121 (inactive) | 0.164 | 1.17 | 1.03 | 0.0225
COc1ccc([Si](C)(C)[C@H]2[C@H](CC(=O)N(CCO)Cc3ccccc3)O[C@@]3(C(=O)N(Cc4cccc(N5C(=O)c6cccc7cccc5c67)c4)c4ccccc43)[C@@H]2C)cc1 | 1.19 | -1.64 (inactive) | -0.897 (inactive) | 2.79 (inactive) | 1.72 | 1.02 (inactive) | -0.0158 | 0.315 | 0.228 | -0.378
CC(C)(C)OC(=O)CC[C@@]1(C(=O)NCC(O)CO)N=C(c2ccc(OCCCO)cc2)O[C@@H]1c1ccccc1 (stereo not given in full) | 1.46 | 0.531 (inactive) | 0.18 (inactive) | 0.375 (inactive) | 3.77 | -0.103 (inactive) | 0.0689 | -0.364 | 0.356 | -0.071
C#C[C@H]1Oc2ccccc2S(=O)(=O)N2CCC[C@@H]12 | -0.513 | -0.346 (inactive) | -0.133 (inactive) | -1.55 (inactive) | -0.607 | -0.738 (inactive) | -0.0804 | 0.636 | -0.226 | -0.0564
C=CCNC(=O)[C@H]1[C@@H]2C(=O)O[C@@H](c3ccccc3)[C@@H](c3ccccc3)N2[C@@H](c2ccc(OCCO)cc2)[C@]12C(=O)N(C(=O)OCCOC)c1ccc(C#CC3(O)CCCCCC3)cc12 | 1.54 | 1.95 (inactive) | 0.97 (inactive) | 6.64 (inactive) | 2.42 | 1.08 (inactive) | -0.0319 | 1.6 | 1.04 | 0.122
CC(C)(C)OC(=O)CC[C@@]1(C(=O)N2CCOCC2)N=C(c2ccc(OCCCO)cc2)O[C@@H]1c1ccccc1N=[N+]=[N-] | 1.53 | 0.501 (inactive) | -0.165 (inactive) | 0.404 (inactive) | 3.67 | 1.29 (inactive) | 0.0769 | 0.952 | 1.06 | 0.127
C=CCOC(=O)[C@@H]1[C@H]2C(=O)O[C@H](c3ccccc3)[C@H](c3ccccc3)N2[C@H](c2ccc(OCCOC(=O)[C@H]3C[C@H]4C(=O)N[C@@H](CC(C)C)C(=O)N4[C@H]3c3cccc(OCCO)c3)cc2)[C@@]12C(=O)Nc1ccc(I)cc12 | 1.53 | 0.705 (inactive) | 0.492 (inactive) | 2.65 (inactive) | 2.66 | 0.147 (inactive) | -0.0849 | 1.58 | 1.06 | -0.0769
